According to PubChem BioAssay (EPA / NIEHS):
Some structures have more than one record in an assay (separate samples or runs), and their calls can disagree. Active and inactive are the calls of the source. The calls were made as follows: active = hit-call score of the fitted dose curve at least 0.9, where 1 is the maximum; inactive = score below 0.9.

Experiments:
[1] = molecular target: Transcription factor E2F1 (Homo sapiens) (UniProt Q01094); assay: ATG_E2F_CIS: Attagene CIS-FACTORIAL HepG2 Assay for human E2F Transcription Factor 1 (AID 2282935); conditions: HepG2 Attagene cis-reporter, E2F reporter RNA transcripts; actives raise or lower the signal
Chain of Transcription factor E2F1 (Homo sapiens) (Q01094 whole entry, looked up): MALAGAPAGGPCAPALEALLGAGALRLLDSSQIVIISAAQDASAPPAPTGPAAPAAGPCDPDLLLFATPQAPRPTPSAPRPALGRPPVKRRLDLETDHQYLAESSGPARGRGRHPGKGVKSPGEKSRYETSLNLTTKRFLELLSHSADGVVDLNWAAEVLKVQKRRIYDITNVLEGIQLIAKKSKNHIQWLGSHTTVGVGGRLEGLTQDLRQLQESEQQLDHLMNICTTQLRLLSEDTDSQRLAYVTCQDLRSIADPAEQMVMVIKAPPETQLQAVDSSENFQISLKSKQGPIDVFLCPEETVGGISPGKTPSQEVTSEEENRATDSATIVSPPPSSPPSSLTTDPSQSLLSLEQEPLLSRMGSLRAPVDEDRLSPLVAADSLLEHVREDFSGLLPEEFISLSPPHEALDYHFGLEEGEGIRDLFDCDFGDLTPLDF
How it was run: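 Gain or loss of reporter transcript, fitted against DMSO, reflects E2F1-driven transcription. Transiently transfected HepG2 dosed 24 h before RNA isolation. Quantified by fluorescent RT-PCR products separated by capillary electrophoresis.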

[2] = ATG_EGR_CIS: Attagene CIS-FACTORIAL HepG2 Assay for human Early Growth Response 1 (EGR1) (AID 2282938); conditions: HepG2 Attagene CIS-FACTORIAL EGR reporter mRNA; actives raise or lower the signal
How it was run: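 After a 24 h treatment of transiently transfected HepG2 cells, total RNA was reverse-transcribed and reporter sequences PCR-amplified, labelled and run on capillary electrophoresis. Reporters sit under cis-regulatory promoters sensing endogenous factors.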

[3] = ATG_M_19_CIS: Attagene CIS-FACTORIAL HepG2 Assay for M19 Transcription Factor (Internal Marker) (AID 2282939); conditions: HepG2 Attagene CIS-FACTORIAL M19 internal marker reporter; actives raise or lower the signal
How it was run: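 Transfect HepG2 with MRTU reporter library → dose chemical, 24 h → isolate total RNA, reverse-transcribe with oligo(dT) → PCR, 6-FAM label, HpaI cut (2 h, 37 C) → capillary electrophoresis. Bidirectional fit vs DMSO.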

[4] = ATG_ERE_CIS: Attagene CIS-FACTORIAL HepG2 Assay for Estrogen Response Element (ERE) (AID 2282940); conditions: HepG2 ERE cis-reporter, Attagene RNA transcript; actives raise or lower the signal
How it was run: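 Transient MRTU transfection of human HepG2; cis-element promoters; 24 h dosing; total RNA → RT (oligo dT) → PCR → 6-FAM primer extension → HpaI digest → CE fluorescence. Bidirectional fit, DMSO baseline.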

[5] = ATG_Ets_CIS: Attagene CIS-FACTORIAL HepG2 Assay for human Erythroblast Transformation Specific (ETS) (AID 2282941); conditions: HepG2 ETS cis-reporter transcription, actives raise or lower the signal
How it was run: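 Cis-regulated reporter mRNA induction in HepG2 (transient transfection), 24 h exposure, RT-PCR plus capillary electrophoresis detection; DMSO serves as negative control and baseline.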

[6] = molecular target: Hepatocyte nuclear factor 3-beta (Homo sapiens) (UniProt Q9Y261); assay: ATG_FoxA2_CIS: Attagene CIS-FACTORIAL HepG2 Assay for human Forkhead box A2 (FOXA2) (AID 2282942); conditions: HepG2 cis-reporter transcription factor activity, 24 h; actives raise or lower the signal
Chain of Hepatocyte nuclear factor 3-beta (Homo sapiens) (Q9Y261 whole entry, looked up): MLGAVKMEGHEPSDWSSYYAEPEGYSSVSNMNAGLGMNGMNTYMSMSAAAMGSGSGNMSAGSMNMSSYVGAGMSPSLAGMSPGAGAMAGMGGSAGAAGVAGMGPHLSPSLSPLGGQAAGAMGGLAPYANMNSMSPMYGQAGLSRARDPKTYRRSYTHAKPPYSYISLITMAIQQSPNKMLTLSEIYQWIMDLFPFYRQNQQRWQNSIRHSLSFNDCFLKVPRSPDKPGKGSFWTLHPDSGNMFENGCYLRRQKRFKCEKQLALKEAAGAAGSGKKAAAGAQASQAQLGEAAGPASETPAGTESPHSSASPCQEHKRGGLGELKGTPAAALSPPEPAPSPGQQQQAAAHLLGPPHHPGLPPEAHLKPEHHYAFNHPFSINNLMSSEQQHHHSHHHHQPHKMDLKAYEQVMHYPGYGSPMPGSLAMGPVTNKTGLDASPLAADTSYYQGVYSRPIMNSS
How it was run: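 24 h dosing of HepG2 bearing cis-reporter constructs; mRNA readout by RT-PCR/CE fluorescence; bidirectional fit, DMSO baseline.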

[7] = ATG_FoxO_CIS: Attagene CIS-FACTORIAL HepG2 Assay for human Forkhead box O (FoxO) (AID 2282943); conditions: HepG2 Attagene cis-reporter, FoxO element, mRNA; actives raise or lower the signal
How it was run: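 Endogenous transcription factor activity read from multiplexed cis-promoter reporter transcripts in transiently transfected HepG2, 24 h after dosing. Reporter RNA measured via RT-PCR plus capillary electrophoresis of FAM-labeled products; gain or loss relative to DMSO.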

[8] = ATG_GATA_CIS: Attagene CIS-FACTORIAL HepG2 Assay for human GATA Binding Protein (AID 2282944); conditions: HepG2 GATA cis-element reporter, Attagene multiplex mRNA; actives raise or lower the signal
How it was run: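 Transient MRTU transfection, HepG2, 24 h compound exposure. Total RNA → oligo(dT) RT → PCR → 6-FAM primer extension → HpaI cut → CE. Bidirectional fit vs DMSO.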

[9] = ATG_GLI_CIS: Attagene CIS-FACTORIAL HepG2 Assay for human Zinc Finger Protein GLI1 (AID 2282945); conditions: HepG2, Attagene cis-factorial reporter mRNA, GLI element; actives raise or lower the signal
How it was run: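 Bidirectional curve fits relative to DMSO, using reporter mRNA levels from RT-PCR plus capillary electrophoresis. Cells were HepG2 transiently carrying cis-regulated reporter constructs, harvested 24 h after dosing.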

[10] = molecular target: Bile acid receptor (Homo sapiens) (UniProt Q96RI1); assay: ATG_IR1_CIS: Attagene CIS-FACTORIAL HepG2 Assay for human Nuclear Receptor Subfamily 1 Group H Member 4 (NR1H4), IR1 submotif (AID 2282946); conditions: IR1 reporter transcription, actives raise or lower the signal
Chain of Bile acid receptor (Homo sapiens) (Q96RI1 whole entry, looked up): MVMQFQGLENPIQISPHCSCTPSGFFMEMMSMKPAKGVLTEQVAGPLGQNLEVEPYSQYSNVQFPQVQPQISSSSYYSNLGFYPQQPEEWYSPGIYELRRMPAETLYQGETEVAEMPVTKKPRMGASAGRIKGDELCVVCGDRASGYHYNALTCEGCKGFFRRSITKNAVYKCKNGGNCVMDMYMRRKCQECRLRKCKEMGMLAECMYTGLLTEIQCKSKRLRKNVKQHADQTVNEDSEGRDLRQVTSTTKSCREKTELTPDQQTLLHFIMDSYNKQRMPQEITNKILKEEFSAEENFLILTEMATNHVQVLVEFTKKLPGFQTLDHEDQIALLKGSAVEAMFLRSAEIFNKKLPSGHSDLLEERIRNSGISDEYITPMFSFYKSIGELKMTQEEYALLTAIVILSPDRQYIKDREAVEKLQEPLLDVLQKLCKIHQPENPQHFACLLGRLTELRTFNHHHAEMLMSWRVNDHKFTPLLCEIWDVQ
How it was run: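 HepG2 cells transiently transfected with multiplexed cis-element reporter units read endogenous transcription factor activity. After 24 h compound exposure, reporter mRNA was quantified by RT-PCR, fluorescent labelling, HpaI digestion and capillary electrophoresis; bidirectional fitting versus DMSO baseline.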

[11] = ATG_GRE_CIS: Attagene CIS-FACTORIAL HepG2 Assay for human Glucocorticoid Response Elements (GRE) (AID 2282947); conditions: HepG2 GRE cis-reporter, Attagene multiplex mRNA; actives raise or lower the signal
How it was run: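 Reporter transcripts read by RT-PCR with capillary electrophoresis fluorescence after a 24 h chemical exposure of HepG2 cells transiently transfected with multiple cis-element reporter units. Gain or loss fitted against DMSO.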

[12] = ATG_ISRE_CIS: Attagene CIS-FACTORIAL HepG2 Assay for human Interferon Regulatory Factor 1 (IRF1) binding to an Interferon-Stimulated Response Element (ISRE) (AID 2282948); conditions: HepG2 ISRE cis-reporter (Attagene), mRNA transcription readout; actives raise or lower the signal
How it was run: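 Multiplexed mRNA reporter readout in human liver HepG2 cells: cis-element-driven reporters transfected, compound added for 24 h, transcripts amplified, fluorescently labelled and sized by capillary electrophoresis; curve fitting bidirectional against DMSO.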

[13] = ATG_M_32_CIS: Attagene CIS-FACTORIAL HepG2 Assay for M32 Transcription Factor (Internal Marker) (AID 2282949); conditions: HepG2 Attagene cis-factorial M32 reporter, mRNA; actives raise or lower the signal;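 also: background control marker of the multiplexed CIS panel rather than a real target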
How it was run: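 HepG2 transfectants (cis-regulated reporter transcription units) dosed 24 h. Reporter mRNA by RT-PCR plus CE, analysed as gain or loss relative to DMSO.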

[14] = molecular target: Hypoxia-inducible factor 1-alpha (Homo sapiens) (UniProt Q16665); assay: ATG_HIF1a_CIS: Attagene CIS-FACTORIAL HepG2 Assay for human Hypoxia Inducible Factor 1 (HIF1A) (AID 2282951); conditions: HepG2 Attagene cis-factorial HIF1a reporter transcription; actives raise or lower the signal
Chain of Hypoxia-inducible factor 1-alpha (Homo sapiens) (Q16665 whole entry, looked up): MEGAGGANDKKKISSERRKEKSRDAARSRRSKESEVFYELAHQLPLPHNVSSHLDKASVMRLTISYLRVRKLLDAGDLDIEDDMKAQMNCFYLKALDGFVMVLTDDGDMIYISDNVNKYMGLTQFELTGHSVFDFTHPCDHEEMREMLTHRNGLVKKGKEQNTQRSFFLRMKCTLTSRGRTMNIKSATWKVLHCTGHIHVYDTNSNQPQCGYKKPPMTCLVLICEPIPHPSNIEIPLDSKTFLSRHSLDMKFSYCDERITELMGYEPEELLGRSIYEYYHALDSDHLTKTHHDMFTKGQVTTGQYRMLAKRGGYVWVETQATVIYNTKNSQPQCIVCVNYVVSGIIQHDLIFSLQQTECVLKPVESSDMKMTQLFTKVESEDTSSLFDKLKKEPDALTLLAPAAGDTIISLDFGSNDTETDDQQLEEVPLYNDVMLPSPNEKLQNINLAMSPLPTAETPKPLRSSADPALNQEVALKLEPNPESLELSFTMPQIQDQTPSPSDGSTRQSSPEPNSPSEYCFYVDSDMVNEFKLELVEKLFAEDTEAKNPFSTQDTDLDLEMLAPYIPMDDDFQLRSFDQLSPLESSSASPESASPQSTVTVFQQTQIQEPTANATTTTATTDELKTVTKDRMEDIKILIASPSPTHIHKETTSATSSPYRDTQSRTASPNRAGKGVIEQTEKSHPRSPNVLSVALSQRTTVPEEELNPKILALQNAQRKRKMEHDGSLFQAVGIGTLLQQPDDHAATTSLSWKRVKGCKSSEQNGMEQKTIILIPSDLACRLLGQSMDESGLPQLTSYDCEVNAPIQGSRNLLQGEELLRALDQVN
How it was run: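 After 24 h chemical exposure of reporter-transfected HepG2 cells, reporter cDNA was PCR-amplified, labelled by 6-FAM primer extension (2 min 95 C, 20 s 68 C, 10 min 72 C), HpaI-cut (2 h, 37 C) and analysed by CE.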

[15] = molecular target: Hepatocyte nuclear factor 6 (Homo sapiens) (UniProt Q9UBC0); assay: ATG_HNF6_CIS: Attagene CIS-FACTORIAL HepG2 Assay for human Hepatocyte Nuclear Factor 6 (HNF6) (AID 2282952); conditions: HepG2 Attagene cis-factorial HNF6 reporter transcription; actives raise or lower the signal
Chain of Hepatocyte nuclear factor 6 (Homo sapiens) (Q9UBC0 whole entry, looked up, the tested form may be a part): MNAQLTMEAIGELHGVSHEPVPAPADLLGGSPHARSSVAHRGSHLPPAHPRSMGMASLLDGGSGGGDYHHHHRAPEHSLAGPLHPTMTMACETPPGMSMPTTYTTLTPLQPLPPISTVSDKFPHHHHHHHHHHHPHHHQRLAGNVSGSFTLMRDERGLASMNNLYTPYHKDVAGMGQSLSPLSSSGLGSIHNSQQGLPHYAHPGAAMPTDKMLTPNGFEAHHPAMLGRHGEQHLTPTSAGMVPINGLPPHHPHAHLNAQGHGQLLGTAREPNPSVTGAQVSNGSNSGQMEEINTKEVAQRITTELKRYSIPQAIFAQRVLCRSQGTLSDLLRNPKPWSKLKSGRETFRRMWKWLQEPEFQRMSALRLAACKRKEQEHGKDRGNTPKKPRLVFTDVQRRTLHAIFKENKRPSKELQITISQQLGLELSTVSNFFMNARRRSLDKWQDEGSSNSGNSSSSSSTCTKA
How it was run: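 Using cis-element reporters in HepG2 liver cells, the assay tracks endogenous factor-driven transcription 24 h post-dosing. Signal comes from 6-FAM-labelled, HpaI-digested RT-PCR fragments, with gain or loss scored against DMSO.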

[16] = molecular target: Heat shock factor protein 1 (Homo sapiens) (UniProt Q00613); assay: ATG_HSE_CIS: Attagene CIS-FACTORIAL HepG2 Assay for human Heat Shock Transcription Factor 1 (HSE) (AID 2282953); conditions: HepG2 HSE cis-reporter, Attagene RNA transcription; actives raise or lower the signal
Chain of Heat shock factor protein 1 (Homo sapiens) (Q00613 whole entry, looked up): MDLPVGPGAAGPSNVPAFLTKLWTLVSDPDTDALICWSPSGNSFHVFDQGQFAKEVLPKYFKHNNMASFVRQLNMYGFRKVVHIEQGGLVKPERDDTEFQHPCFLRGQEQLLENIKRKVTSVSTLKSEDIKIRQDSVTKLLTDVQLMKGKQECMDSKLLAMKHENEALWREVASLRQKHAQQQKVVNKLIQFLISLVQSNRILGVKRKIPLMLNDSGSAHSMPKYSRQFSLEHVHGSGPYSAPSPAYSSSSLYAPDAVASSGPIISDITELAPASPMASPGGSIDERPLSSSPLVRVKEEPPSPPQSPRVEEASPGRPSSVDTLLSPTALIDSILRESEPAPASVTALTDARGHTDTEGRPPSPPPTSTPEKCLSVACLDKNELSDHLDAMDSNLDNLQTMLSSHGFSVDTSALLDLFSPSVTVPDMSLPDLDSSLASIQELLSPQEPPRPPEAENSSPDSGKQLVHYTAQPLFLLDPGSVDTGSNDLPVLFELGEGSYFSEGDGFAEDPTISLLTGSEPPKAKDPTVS
How it was run: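 HepG2, transient MRTU transfection, cis-promoter reporters (endogenous TF activity). 24 h compound. RNA → oligo(dT) RT → PCR → 6-FAM primer extension → HpaI cut → CE. Bidirectional fit vs DMSO.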

[17] = ATG_MRE_CIS: Attagene CIS-FACTORIAL HepG2 Assay for human Metal Responsive Element (MRE) (AID 2282954); conditions: HepG2 MRE cis-reporter transcription, Attagene multiplex; actives raise or lower the signal
How it was run: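 Endogenous MRE-dependent transcription read as reporter mRNA in transiently transfected human HepG2 cells at 24 h. RNA reverse-transcribed, PCR-amplified, labelled and resolved by capillary electrophoresis; gain or loss relative to DMSO.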

[18] = ATG_E_Box_CIS: Attagene CIS-FACTORIAL HepG2 Assay for human Enhancer Box (E-box) (AID 2282936); conditions: HepG2 E-box cis-reporter transcription, actives raise or lower the signal
How it was run: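 E-box-driven reporter transcripts measured in transiently transfected HepG2 after 24 h exposure: RNA reverse-transcribed, PCR-amplified, fluorescently labelled, digested and resolved by capillary electrophoresis. Gain or loss relative to DMSO.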

[19] = ATG_M_06_CIS: Attagene CIS-FACTORIAL HepG2 Assay for M06 Transcription Factor (Internal Marker) (AID 2282950); conditions: HepG2 Attagene CIS-FACTORIAL M06 internal marker reporter; actives raise or lower the signal
How it was run: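 Read-out is fluorescence of labelled reporter cDNA fragments resolved by capillary electrophoresis after RT-PCR. Cells: HepG2 carrying transfected cis-promoter reporter units, treated 24 h. Gain or loss of signal fitted relative to DMSO.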

[20] = ATG_M_61_CIS: Attagene CIS-FACTORIAL HepG2 Assay for M61 Transcription Factor (Internal Marker) (AID 2282937); conditions: HepG2 Attagene CIS-FACTORIAL M61 internal marker reporter; actives raise or lower the signal
How it was run: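 Transfect HepG2 with MRTUs; dose 24 h; isolate RNA; reverse-transcribe with DNase I treatment; PCR-amplify, FAM-label and cut with HpaI for 2 h at 37 C; resolve by CE. Bidirectional fitting against DMSO.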

Measured: AC50

O=C(O)C(F)(F)C(F)(F)C(F)F
not listed: [18] | [19] | [20]
inactive: all other assays above

CCCCCCS
active: [12] 133 µM
not listed: [14] | [16] | [19] | [20]
inactive: all other assays above

CCCCCCCOC(=O)c1ccccc1C(=O)OCCCCCCC
not listed: [14] | [16] | [18] | [20]
inactive: all other assays above

CCCCCCOC(=O)c1ccccc1
not listed: [18]
inactive: all other assays above

O=C(CC(=O)C(F)(F)C(F)(F)F)C(F)(F)F
inactive: [18] | [20] | [2] | [3] | [4] | [5] | [6] | [7] | [8] | [9] | [10] | [11] | [12] | [13] | [14] | [15] | [17]
active: [10] 106 µM

N=C(N)C(F)(F)C(F)(F)C(F)(F)C(F)(F)C(F)(F)C(F)(F)C(F)(F)F
active: [1] 199 µM | [18] 68.5 µM | [4] 38.6 µM | [8] 243 µM
not listed: [14] | [20]
inactive: all other assays above

OCCCC(F)(F)C(F)(F)C(F)(F)C(F)(F)C(F)(F)C(F)(F)C(F)(F)F
inactive: [1] | [20] | [2] | [3] | [4] | [5] | [6] | [7] | [8] | [9] | [10] | [11] | [12] | [13] | [19] | [14] | [15] | [17]
active: [2] 80.6 µM | [3] 264 µM | [4] 19.9 µM | [5] 50 µM | [7] 65.3 µM | [8] 78.9 µM | [11] 96.3 µM | [13] 233 µM | [14] 197 µM | [15] 83 µM | [17] 50 µM
